In PMC5540273 (PLoS ONE, 2017):

Columns and labels:
Conditions in all cases: concentration: 1 μM, replicates: in singlicate; n = 1
MAP3K15 = system: MAP3K15
MAP3K1 = system: MAP3K1
MAP3K2 = system: MAP3K2
MAP3K3 = system: MAP3K3
MAP3K4 = system: MAP3K4
MAP4K2 = system: MAP4K2
MAP4K3 = system: MAP4K3
MAP4K4 = system: MAP4K4
MAP4K5 = system: MAP4K5
MAPKAPK2 = system: MAPKAPK2
MAPKAPK5 = system: MAPKAPK5
MARK1 = system: MARK1
MARK2 = system: MARK2
MARK3 = system: MARK3
MARK4 = system: MARK4
MAST1 = system: MAST1
MEK1 = system: T1, MEK1
T1 construct: gene MAP2K1

MEK2 = system: T2, MEK2
T2 construct: gene MAP2K2

MEK3 = system: T3, MEK3
T3 construct: gene MAP2K3

MEK4 = system: T4, MEK4
T4 construct: gene MAP2K4
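Further: KINOMEscan kinase panel screen.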

Row | SMILES | %Inh (MAP3K15) [%] | %Inh (MAP3K1) [%] | %Inh (MAP3K2) [%] | %Inh (MAP3K3) [%] | %Inh (MAP3K4) [%] | %Inh (MAP4K2) [%] | %Inh (MAP4K3) [%] | %Inh (MAP4K4) [%] | %Inh (MAP4K5) [%] | %Inh (MAPKAPK2) [%] | %Inh (MAPKAPK5) [%] | %Inh (MARK1) [%] | %Inh (MARK2) [%] | %Inh (MARK3) [%] | %Inh (MARK4) [%] | %Inh (MAST1) [%] | %Inh (MEK1) [%] | %Inh (MEK2) [%] | %Inh (MEK3) [%] | %Inh (MEK4) [%]
1 | O=C(Nc1n[nH]c2nc(-c3ccccc3)ccc12)C1CC1 [SB-708999] | 3 | 17 | 6 | 0 | 28 | 0 | 1 | 53 | 12 | 4 | 0 | 0 | 0 | 0 | 8 | 22 | 6 | 0 | 0 | 0
2 | COC(=O)Nc1nc2ccc(Oc3ccc(CC(=O)Nc4cc(C(F)(F)F)ccc4F)cc3)cc2[nH]1 [GW680903] | 0 | 0 | 0 | 0 | 8 | 0 | 0 | 0 | 0 | 20 | 0 | 0 | 100 | 5 | 0 | 0 | 0 | 0 | 0 | 29
3 | CCn1c(-c2nonc2N)nc2c(-c3ccccc3)ncc(OCCCN)c21.O=C(O)C(F)(F)F.O=C(O)C(F)(F)F [GSK260205] | 0 | 17 | 98.2 | 97.7 | 6 | 3 | 0 | 76 | 5 | 13 | 0 | 0 | 0 | 0 | 0 | 28 | 0 | 0 | 0 | 13
4 | Cl.Cl.NCC(NC(=O)c1cc(-c2cccnc2)c(-c2ccnc3[nH]ccc23)s1)c1ccccc1 (stereo not drawn) [GSK1323434] | 0 | 7 | 3 | 0 | 0 | 41 | 0 | 82 | 0 | 6 | 0 | 0 | 40 | 0 | 8 | 0 | 0 | 0 | 39 | 25
5 | Cc1ccccc1CC(=O)N1CCc2cc(-c3cn(C)c4ncnc(N)c34)ccc21 [GSK2603346] | 20 | 19 | 88 | 62 | 90 | 29 | 97.8 | 0 | 88 | 7 | 0 | 0 | 0 | 0 | 0 | 0 | 0 | 0 | 1 | 27
6 | CN1CCN(Cc2ccc(NC(=O)Nc3ccc(N(C)c4ccnc(Nc5ccc(CS(C)(=O)=O)cc5)n4)cc3)cc2)CC1.Cl [GW827654] | 100 | 37 | 59 | 61 | 96 | 67 | 95.5 | 95.8 | 82 | 0 | 13 | 32 | 60 | 61 | 31 | 32 | 1 | 25 | 74 | 86
7 | N#Cc1cnc2cc(-c3cnc(CNCCN4CCOCC4)s3)ccc2c1Nc1ccc(Oc2ccccc2)cc1 [GW664114] | 0 | 19 | 65 | 86 | 99.2 | 71 | 98.9 | 98.1 | 99.6 | 14 | 0 | 35 | 0 | 9 | 5 | 0 | 100 | 100 | 9 | 80
8 | Cn1cc(-c2cnc(N)c3c(-c4ccc5c(c4)CCN5C(=O)Cc4ccccc4)csc23)cn1 [GSK2593074] | 35 | 4 | 75 | 64 | 82 | 36 | 97.6 | 0 | 98.8 | 0 | 0 | 0 | 5 | 0 | 9 | 25 | 36 | 23 | 23 | 56
9 | Cc1cccc(Nc2nc(NCCN)ncc2C(N)=O)c1 [GSK1292139] | 0 | 4 | 62 | 31 | 22 | 98.4 | 32 | 83 | 26 | 2 | 44 | 0 | 39 | 7 | 0 | 0 | 0 | 9 | 94.9 | 55
10 | Cc1cc(-c2ccnc(Nc3cccc(C#N)c3)n2)cc(C)c1O [GSK1440913] | 0 | 22 | 2 | 1 | 18 | 30 | 18 | 76 | 12 | 0 | 0 | 0 | 0 | 0 | 0 | 0 | 0 | 0 | 89 | 40
11 | Cc1ccc(C)c(NC(=O)Nc2ccc(C)c(-c3ccc(C(=O)Nc4ccncc4)cc3)c2)c1 [GSK1398473] | 83 | 9 | 30 | 0 | 43 | 0 | 2 | 9 | 5 | 5 | 0 | 0 | 0 | 0 | 3 | 0 | 0 | 0 | 0 | 26
12 | COc1cccc(CC(=O)N2CCc3cc(-c4cn(C)c5ncnc(N)c45)ccc32)c1 [GSK2608899] | 13 | 20 | 82 | 49 | 77 | 38 | 78 | 0 | 84 | 21 | 0 | 0 | 0 | 7 | 0 | 0 | 39 | 0 | 0 | 53
13 | c1ccc(Oc2ccc(Nc3ccnc4cc(-c5ccc(CN6CCCCC6)o5)ccc34)cc2)nc1 [GW567143] | 18 | 8 | 0 | 0 | 0 | 0 | 0 | 13 | 81 | 3 | 0 | 0 | 0 | 0 | 5 | 0 | 95.3 | 97.1 | 0 | 0
14 | COc1cc(Nc2ccnc3cc(-c4ccncc4)ccc23)cc(OC)c1OC.Cl [GW494610] | 7 | 8 | 25 | 30 | 0 | 13 | 0 | 83 | 55 | 13 | 0 | 1 | 0 | 0 | 9 | 15 | 14 | 0 | 0 | 27
15 | CC(C)c1nc(-c2ccc(F)c(NS(=O)(=O)c3c(F)cccc3F)c2)c(-c2ccnc(Nc3ccc(N4CCOCC4)nc3)n2)s1 [GSK1804250] | 26 | 17 | 13 | 0 | 23 | 8 | 22 | 4 | 58 | 14 | 0 | 0 | 15 | 0 | 16 | 0 | 17 | 27 | 19 | 100
16 | CN(C)c1ncnc2nc[nH]c12 [SKF-31736] | 37 | 11 | 16 | 0 | 0 | 0 | 0 | 0 | 0 | 0 | 0 | 0 | 9 | 23 | 9 | 49 | 28 | 46 | 54 | 8
17 | Cc1ccc(NC(=O)c2ccnc(N3CCCCC3)c2)cc1-c1ccc(C(=O)NCC2CC2)cc1 [GW775610] | 0 | 0 | 0 | 0 | 0 | 0 | 11 | 0 | 26 | 12 | 5 | 0 | 14 | 0 | 2 | 37 | 4 | 0 | 45 | 0
18 | CNc1nccc(-c2ccc3c(N)n[nH]c3c2)n1 [GSK2206003] | 0 | 14 | 0 | 0 | 0 | 54 | 0 | 13 | 0 | 0 | 0 | 0 | 25 | 0 | 0 | 0 | 0 | 5 | 34 | 22
19 | CC(C)(C)c1ccc(C(=O)Nc2cn3cc(-n4ccnc4)ccc3n2)cc1 | 68 | 12 | 17 | 0 | 15 | 30 | 0 | 6 | 0 | 0 | 0 | 0 | 3 | 0 | 0 | 38 | 5 | 6 | 0 | 38
20 | COc1cccc(C2=C(Nc3cccc(O)c3)C(=O)NC2=O)c1 [SB-390771] | 0 | 0 | 12 | 0 | 38 | 8 | 0 | 4 | 0 | 17 | 0 | 0 | 0 | 1 | 8 | 4 | 0 | 0 | 0 | 0
21 | COC(=O)Nc1nc2ccc(Oc3ccc(NC(=O)Nc4cc(C(F)(F)F)ccc4F)cc3)cc2[nH]1.Cl [GW654607] | 0 | 25 | 0 | 0 | 23 | 1 | 0 | 22 | 11 | 29 | 0 | 0 | 0 | 0 | 0 | 0 | 0 | 0 | 0 | 15
